Compounds with a hit are over-represented: about 5.5% of the library has one in this group of screens.
Mito fusion yeast – inhibitors of mitochondrial division or activators of mitochondrial fusion; S. cerevisiae fusion-defective mutant growth rescue, CellTiterGlo 48 h; Potency, µM (series often up to 46.1 µM), most hits filed as activators; hit rate 0.23% among 320,000; also: nearly all actives have a fitted effect of over 45% in size
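Compounds are tested for their ability to restore growth of mitochondrial fusion-defective yeast strains at non-permissive 37C in YPEG medium over 48 hours. Viability is quantified by luciferase luminescence.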
RORgamma inh – inhibitors of mouse ROR gamma transcriptional activity; P51450; Drosophila S2 Gal4-RORgamma UAS-luciferase reporter, 20 h; Potency, µM (top dose mostly 53.6 µM), usual class: inhibitors; hit rate 5.4% among 310,000; AID 2551; also: nearly all actives have a fitted effect of over 60% in size
Target sequence (P51450 whole entry, looked up, the tested form may be a part): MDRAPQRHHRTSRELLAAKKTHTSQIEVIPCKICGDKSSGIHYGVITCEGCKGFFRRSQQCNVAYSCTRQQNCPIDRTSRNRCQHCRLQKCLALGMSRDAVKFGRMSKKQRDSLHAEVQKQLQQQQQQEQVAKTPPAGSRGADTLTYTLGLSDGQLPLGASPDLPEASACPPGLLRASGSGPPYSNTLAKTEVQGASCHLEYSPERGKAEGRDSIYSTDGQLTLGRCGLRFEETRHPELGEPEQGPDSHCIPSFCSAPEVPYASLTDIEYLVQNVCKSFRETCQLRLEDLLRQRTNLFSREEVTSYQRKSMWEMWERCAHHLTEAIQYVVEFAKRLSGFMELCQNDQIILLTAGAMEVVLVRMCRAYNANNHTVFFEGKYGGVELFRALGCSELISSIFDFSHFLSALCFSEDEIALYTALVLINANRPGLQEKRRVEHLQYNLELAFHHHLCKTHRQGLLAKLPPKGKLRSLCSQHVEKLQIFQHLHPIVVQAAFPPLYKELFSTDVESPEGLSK
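Drosophila Schneider cells stably carrying a metallothionein-driven Gal4 DBD–ROR gamma fusion and a UAS-Photinus luciferase reporter were exposed to compound for 1 hr, then induced with copper sulfate (700 uM final) for 20 hr at ambient temperature before luminescence reading.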
Integrin act MD – integrin-mediated muscular dystrophy alleviation activation. alpha7betagal myoblasts, beta-gal FDG fluorescence, 48 h. Potency, µM (highest dose often 38.3 µM), most hits filed as activators. hit rate 0.064% among 350,000; also: nearly all actives have a fitted effect of over 60% in size
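alpha7betagal+/- myoblasts (passage 13, 250/well) treated 48 h at 37C with compounds at 1:260 dilution of DMSO stock. Lysed, then beta-galactosidase activity read as FDG fluorescence (ex 480/em 540) after 30 min, with pre-read for autofluorescence.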
VP16 counter – counter-screen for ROR gamma inhibitors: Gal4-VP16 reporter; Drosophila S2 Gal4-VP16 UAS-luciferase, luminescence, 20 h; Potency, µM (top dose mostly 53.6 µM), most hits filed as inhibitors; hit rate 3.5% among 310,000; AID 2546;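 also: Gal4-VP16 expression switched on by copper sulfate through the metallothionein promoter; nearly all actives have a fitted effect of over 50% in size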
uPA generation – cell surface uPA generation inhibition. cell surface uPA generation assay, qHTS. Potency, µM (series often up to 38.3 µM), hits mostly inhibitors. hit rate 0.31% among 330,000. AID 540303; active = well fitted inhibition curve with a large enough effect; inconclusive = small, poorly fitted or top-dose-only effect; inactive = no such curve, though single readings can be large or run the other way; tested in mouse RAW 264.7 cells; also: nearly all actives have a fitted effect of over 55% in size
BCR signal inh – blocks chronic active B-cell receptor signaling; ABC-DLBCL IkBa-CBG/CBR reporter, luminescence ratio, 4 h; Potency, µM (doses to about 46.1 µM), most hits filed as inhibitors; hit rate 0.05% among 340,000; AID 493014; active = well fitted inhibition curve with a large enough effect in the signal ratio, with a control signal flat, not every such curve was filed as active; inconclusive = small, poorly fitted or top-dose-only effect, or effect the other way, or a change in a side signal; the % refers to the signal ratio
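Compounds up to 46 uM were incubated four hours with TMD8 cells whose green CBG68 luciferase is fused to IkappaBalpha; red CBR luminescence normalised the signal, and concentration-effect curves were fitted to fusion, red and ratio data.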
Hits are given with their value; [ ] = remark or other dose. Unless noted, calls follow the shape of the dose curve; as a rule, active = well fitted curve in the direction sought with a large enough effect; inconclusive = small, poorly fitted or top-dose-only effect, or another doubt; inactive = no such curve, though single readings can be large; an effect the other way counts as inactive or inconclusive.

Cc1nc(Nc2ccccc2Cl)sc1C(=O)Nc1ccccc1 was read as Mito fusion yeast 15.8µM, RORgamma inh inactive, Integrin act MD inactive, VP16 counter inactive, uPA generation inactive and BCR signal inh inactive.
For O=NN(CCc1ccncc1)c1ccc(OCc2ccccc2)cc1 the results were Mito fusion yeast inactive, RORgamma inh 7.08µM, Integrin act MD inactive, VP16 counter 6.31µM, uPA generation inactive and BCR signal inh inconclusive.
For Cc1cc(C(=O)CCl)c(C)n1-c1cccc(S(=O)(=O)N2CCOCC2)c1 the results were Mito fusion yeast inactive, RORgamma inh 10µM, Integrin act MD inactive, VP16 counter inactive[10 µM], uPA generation inactive and BCR signal inh inconclusive.
Screening Oc1ccc(C[C@@H]2CNC(=S)N2CCCCC2CCCCC2)cc1 returned Mito fusion yeast inactive, RORgamma inh 8.9µM, Integrin act MD inactive, VP16 counter inconclusive, uPA generation inactive and BCR signal inh inactive.
Cc1csc(NC(=O)c2cc3c(s2)CCC3)n1 was read as Mito fusion yeast inactive, RORgamma inh 2µM, Integrin act MD inactive, VP16 counter 8.9µM, uPA generation inactive and BCR signal inh inactive.
Screening CCC(=O)NC(=S)Nc1ccc(N2CCOCC2)cc1 returned Mito fusion yeast inactive, RORgamma inh inactive, Integrin act MD inconclusive, VP16 counter inactive, uPA generation inactive and BCR signal inh inactive.
Screening COc1ccc(CN2CCNC(=O)C2CC(=O)NCCSc2nccn2C)cc1OC (centres undefined) returned Mito fusion yeast inactive, RORgamma inh inactive, Integrin act MD inactive, VP16 counter inactive, uPA generation inactive and BCR signal inh inactive.
`CO[C@H]1/C=C/O[C@@]2(C)Oc3c(C)c(O)c4c(O)c(c(/C=N\N5CCN(C6CCCC6)CC5)c(O)c4c3C2=O)NC(=O)/C(C)=C\C=C\[C@H](C)[C@H](O)[C@@H](C)[C@@H](O)[C@@H](C)[C@H](OC(C)=O)[C@@H]1C` gave RORgamma inh inactive and VP16 counter inactive.
CCCCCCOC(=O)c1cccnc1 was read as RORgamma inh inactive[10 µM] and VP16 counter inactive.
For Cc1ccc2nc(C)/c(=N\O)c(C)nc2c1 the results were Mito fusion yeast inactive, RORgamma inh 11µM, Integrin act MD inactive, VP16 counter inactive and BCR signal inh inconclusive.
`CC(=O)NC(Cc1cccc(F)c1)C(=O)NC1CCN(c2nnnn2-c2ccccc2)CC1` (centres undefined) gave Mito fusion yeast inactive, RORgamma inh inactive, Integrin act MD inconclusive, VP16 counter inactive, uPA generation inactive and BCR signal inh inactive.
For Cc1ccc(NC(=O)n2ncc3c(C)cccc32)cc1F the results were Mito fusion yeast inactive, RORgamma inh inconclusive, Integrin act MD inactive, VP16 counter inconclusive, uPA generation inactive and BCR signal inh inconclusive.
`Cn1c(C2CCCN2C(=O)OC(C)(C)C)n[nH]c1=S` (centres undefined) gave Mito fusion yeast inactive, RORgamma inh inactive, Integrin act MD inactive, VP16 counter inactive, uPA generation inactive and BCR signal inh inactive.
For Cc1cccc(Oc2nc(CN3CCOCC3)nc3sc4c(c23)CCCC4)c1 the results were Mito fusion yeast inconclusive, RORgamma inh 11µM, Integrin act MD inactive, VP16 counter inconclusive, uPA generation inactive and BCR signal inh inactive.
Screening CCCn1c(/N=C/c2ccccc2O)nc2ccccc21 returned Mito fusion yeast inactive, RORgamma inh inactive, Integrin act MD inactive, VP16 counter inactive, uPA generation inactive and BCR signal inh inactive.
Screening N#CC1=C2N=C(N)c3c(sc4c3CCCCC4)N2C2=C(C(=O)CCC2)C1c1ccccc1 (centres undefined) returned Mito fusion yeast inactive, RORgamma inh 11.2µM, Integrin act MD inactive, VP16 counter inconclusive, uPA generation inactive and BCR signal inh inconclusive.
Screening Cc1ccc(-c2nc(CSCC(=O)N3CCN(c4ccccn4)CC3)c(C)o2)cc1 returned Mito fusion yeast inactive, RORgamma inh inconclusive, Integrin act MD inactive, VP16 counter inconclusive, uPA generation inconclusive and BCR signal inh inactive.
COc1cc(C2C(=O)N(C3CCCCC3)CC(=O)N2Cc2ccc(C)cc2)ccc1OC(C)C (centres undefined) was read as BCR signal inh inactive.
O=C(c1cccc(Cl)c1)N1CCC(=O)N(C(COCc2cccc(Cl)c2)Cc2ccccc2)CC1 (centres undefined) was read as Mito fusion yeast inconclusive, RORgamma inh inconclusive, Integrin act MD inactive, VP16 counter inactive, uPA generation inconclusive and BCR signal inh inactive.
For CN1CCc2c(sc(NC(=O)c3ccc4ccccc4c3)c2C(N)=O)C1 the results were Mito fusion yeast inactive, RORgamma inh inconclusive, VP16 counter inconclusive and BCR signal inh inconclusive.
For CC1CCCC/C1=N\NC(=S)Nc1ccccc1 (centres undefined) the results were Mito fusion yeast inactive, RORgamma inh inactive, Integrin act MD inactive, VP16 counter inactive, uPA generation inactive and BCR signal inh inactive.
`CN(C)c1ccc(C(=S)N2CCCCC2)cc1Br` gave Mito fusion yeast inactive, RORgamma inh 10µM, Integrin act MD inactive, VP16 counter inactive, uPA generation inactive and BCR signal inh inactive.
`CNc1cc(-c2ccccc2CN(C)C)ncn1` gave RORgamma inh inactive and VP16 counter inactive.
`Cc1ccc2nc(-c3cccc(Br)c3)cc(C(=O)NC3=NCCS3)c2c1` gave Mito fusion yeast inactive, RORgamma inh 2.51µM, Integrin act MD inactive, VP16 counter 4.47µM, uPA generation inactive and BCR signal inh inactive.
CC(=O)c1c(N)[nH]c(-c2ccccc2)nc1=S was read as Mito fusion yeast inconclusive, RORgamma inh 0.316µM, Integrin act MD inactive, VP16 counter 0.794µM, uPA generation inactive and BCR signal inh inactive.
`C/C(CC(=O)NC12CC3CC(CC(C3)C1)C2)=N\NC(=O)c1ccc(F)cc1` gave Mito fusion yeast inactive, RORgamma inh 18µM, Integrin act MD inactive, VP16 counter inconclusive, uPA generation inactive and BCR signal inh inconclusive.
O=c1[nH]c(Nc2nc3ccccc3o2)nc2c1CCCC2 was read as Mito fusion yeast inactive, RORgamma inh 4µM, Integrin act MD inactive, VP16 counter 10µM, uPA generation inconclusive and BCR signal inh inactive.
`O=C(c1ccc2c(=O)n(Cc3ccccc3)c(=S)[nH]c2c1)N1CCCC1` gave Mito fusion yeast inactive, RORgamma inh 11.2µM, Integrin act MD inactive, VP16 counter inconclusive, uPA generation inactive and BCR signal inh inactive.
Screening CCN(C(=O)Cc1c(C(=O)O)c(C)cn1C)c1cccc(Cl)c1 returned BCR signal inh inactive.
`Cn1c(SCc2ccccc2)nc(N)c(N=O)c1=O` gave Integrin act MD inactive and uPA generation 3.5µM.
Screening CC(C)Cn1c(-c2csc3ccccc23)n[nH]c1=S returned Mito fusion yeast inactive, RORgamma inh 1.1µM, Integrin act MD inactive, VP16 counter 6.3µM, uPA generation inactive and BCR signal inh inactive.
Screening CCOC(=O)C(=O)/C(C#N)=C/Nc1ccccc1 returned Mito fusion yeast inactive, RORgamma inh inactive, Integrin act MD inactive, VP16 counter inactive, uPA generation inactive and BCR signal inh inconclusive.
